Inconclusive results are not listed. Where a call stands in place of a potency, no number is given. Active and inactive are the calls of the source. The call rests on the fitted dose curve; in most records, active means well fitted curve in the direction sought with a large enough effect; inconclusive means small, poorly fitted or top-dose-only effect, or another doubt; inactive means no such curve, though single readings can be large; an effect the other way counts as inactive or inconclusive.
Target: Aldehyde dehydrogenase, mitochondrial (Homo sapiens) (UniProt P05091)
Experiment: qHTS for Inhibitors of the Aldehyde Dehydrogenase Family (ALDH2) Primary screen (AID 2061308); further: nearly all actives have a fitted effect of over 55% in size
Details: ALDH2 enzyme inhibition qHTS, 1536-well; series mostly up to 56 µM

SMILES	Potency
C=CCNc1oc(-c2cccnc2)nc1C#N	inactive
COc1ccc2c(c1)Oc1nc(-c3ccc(C)s3)nc(SCC(=O)Nc3cccc(C(=O)O)c3)c1C2	inactive
O=c1c2ccc(Cl)cc2nc2sc(Nc3ccc4c(c3)CCC4)nn12	inactive
O=C1CCc2cc(S(=O)(=O)Nc3ccc4ccccc4c3)ccc2N1	inactive
CC(=O)Nc1sc2c(c1-c1ccc3c(c1)OCO3)CCNC2	inactive
CCN(CC)CCCCn1c(-c2ccccc2)nc2c(NCc3ccccc3)nc(C)nc21	inactive
COc1c/c(=C2\C=c3ccccc3=N2)[nH]/c1=C\c1[nH]c(C)cc1C	inactive
C=C(C)C(=O)O[C@H]1C[C@@](C)(O)C(=O)CC(O)/C(C)=C\[C@H]2OC(=O)C(=C)[C@H]12 (some centres undefined)	inactive
FC(F)(F)c1ccccc1-c1nc(NCc2ccccc2)c2ccccc2n1	inactive
Cc1ccc(C2=NN(CC(=O)NCCc3ccccc3)C(=O)C2)cc1	inactive
O=C(Nc1ncc(Cc2ccc(C(F)(F)F)cc2)s1)c1cnc(-c2ccccc2)s1	inactive
Cc1cc(C)nc(NC(=S)N2CCN(c3ccncc3)CC2)c1	inactive
O=C(NCc1ccc(F)cc1)n1c(-c2ccccc2)c(P(=S)(c2ccccc2)c2ccccc2)c2ccccc21	inactive
Cc1ccc(NS(=O)(=O)c2ccc3c(c2)CCN(C(=O)C(F)(F)F)C3)cc1C	inactive
CC(=O)Nc1sc2c(c1-c1cccc3ccccc13)CCNC2	inactive
O=S(=O)(c1ccc2c(c1)OCCO2)N1CCN(S(=O)(=O)c2ccc(F)c(F)c2F)CC1	inactive
Cc1ccc(N2CCC(CNc3nc(-c4ccccc4C(C)C)ncc3C)CC2)cn1	inactive
CC(=O)O[C@@](C)(C(=O)/C=C/C(C)(C)O)[C@H]1[C@H](O)C[C@@]2(C)[C@@H]3CC=C4[C@@H](C=C(O)C(=O)C4(C)C)[C@]3(C)C(=O)C[C@]12C	inactive
Cc1ccc(S(=O)(=O)Nc2ccccc2C(=O)Nc2cccc(-c3ccccc3)c2)cc1	inactive
Cc1cc(C)nc(NC(=S)N2CCN(S(=O)(=O)c3cccc(C(F)(F)F)c3)CC2)c1	inactive
Fc1cc(F)cc(Nc2nc(NC3CCCC3)nc(C3CO3)n2)c1 (centres undefined)	inactive
Cc1ccc(NS(=O)(=O)c2ccc3c(ccn3C)c2)cc1C	inactive
Cc1sc(NC(=O)Cc2ccc3c(c2)OCO3)nc1-c1ccc2c(c1)CCN2C(=O)c1ccccc1C(F)(F)F	inactive
CCOc1ccc(-c2csc(N3CCC(C(N)=O)CC3)n2)cc1	inactive

Target: Retinaldehyde dehydrogenase 3 (Homo sapiens) (UniProt P47895)
Experiment: qHTS for Inhibitors of the Aldehyde Dehydrogenase Family (ALDH1A3) Primary screen (AID 2061315)
Details: ALDH inhibition qHTS; series mostly up to 56 µM

SMILES	Potency
Cc1nc(CNc2ncnc3ccc(-c4ccoc4)cc23)cs1	inactive
Cc1ccsc1C1N=C(Nc2nc3ccccc3o2)NC2=C1C(=O)CCC2 (centres undefined)	inactive
O=C(N[C@H]1CCN(C(=O)c2cc(C(F)(F)F)cc(C(F)(F)F)c2)[C@H](Cc2ccc(Cl)cc2)C1)c1ccnc2ccccc12	inactive
CCCn1c(-c2ccc(F)cc2)nc2c(N(C)CCN(C)C)nc(C)nc21	inactive
COc1ccc(C2c3c(N)nc(CCCc4ccccc4)nc3Oc3ccc4ccccc4c32)cc1OC (centres undefined)	inactive
C=C(C(=O)OC)[C@@H]1CC=C2C=CC(=O)[C@H](C)[C@@]2(C)C1	inactive
CN(CCc1cnc[nH]1)c1ncnc2ccc(-c3ccc4c(c3)OCO4)cc12	inactive
Cc1cc(NC(=O)c2csc(NC(=O)Cc3ccc(Cl)c(Cl)c3)n2)no1	inactive
CCOC(=O)c1csc(NC(=O)c2ccncc2NS(=O)(=O)c2ccc(C)cc2)n1	inactive
COc1ccc(C2=Nn3c(nnc3-c3ccc(OC)c(OC)c3)SC2)cc1OC	inactive
CC1(C)CC2CC(C)(CN2S(=O)(=O)c2ccc(C(=O)Nc3ccc(Cl)cc3)cc2)C1 (centres undefined)	inactive
O=C(Nc1ccc(Cl)c(Cl)c1)Nc1nnc(-c2ccncc2)s1	inactive
CCOc1ccc(CCNC(=O)c2cc3sccc3n2Cc2ccc(Cl)c(F)c2)cc1OCC	inactive
CCCc1c(C(C)C)nc(C(C)C)c([C@@H](C)O)c1-c1ccc(F)cc1O	inactive
COc1cc(NC(=O)C(OC(=O)CNC(=O)c2ccccc2)c2ccccc2)cc(OC)c1 (centres undefined)	inactive
CC(C)c1ccccc1-c1ncc(F)c(NC2(c3ccc(-c4cccnc4)cc3)CC2)n1	inactive
C=CCNc1oc(-c2cccnc2)nc1C#N	inactive
COc1ccc2c(c1)Oc1nc(-c3ccc(C)s3)nc(SCC(=O)Nc3cccc(C(=O)O)c3)c1C2	inactive
O=c1c2ccc(Cl)cc2nc2sc(Nc3ccc4c(c3)CCC4)nn12	inactive
O=C1CCc2cc(S(=O)(=O)Nc3ccc4ccccc4c3)ccc2N1	inactive

SMILES	Potency
CC(=O)Nc1sc2c(c1-c1ccc3c(c1)OCO3)CCNC2	inactive
CCN(CC)CCCCn1c(-c2ccccc2)nc2c(NCc3ccccc3)nc(C)nc21	inactive
COc1c/c(=C2\C=c3ccccc3=N2)[nH]/c1=C\c1[nH]c(C)cc1C	inactive
C=C(C)C(=O)O[C@H]1C[C@@](C)(O)C(=O)CC(O)/C(C)=C\[C@H]2OC(=O)C(=C)[C@H]12 (some centres undefined)	inactive
FC(F)(F)c1ccccc1-c1nc(NCc2ccccc2)c2ccccc2n1	inactive
Cc1ccc(C2=NN(CC(=O)NCCc3ccccc3)C(=O)C2)cc1	inactive
O=C(Nc1ncc(Cc2ccc(C(F)(F)F)cc2)s1)c1cnc(-c2ccccc2)s1	inactive
Cc1cc(C)nc(NC(=S)N2CCN(c3ccncc3)CC2)c1	inactive
O=C(NCc1ccc(F)cc1)n1c(-c2ccccc2)c(P(=S)(c2ccccc2)c2ccccc2)c2ccccc21	inactive
Cc1ccc(NS(=O)(=O)c2ccc3c(c2)CCN(C(=O)C(F)(F)F)C3)cc1C	inactive
CC(=O)Nc1sc2c(c1-c1cccc3ccccc13)CCNC2	inactive
O=S(=O)(c1ccc2c(c1)OCCO2)N1CCN(S(=O)(=O)c2ccc(F)c(F)c2F)CC1	inactive
Cc1ccc(N2CCC(CNc3nc(-c4ccccc4C(C)C)ncc3C)CC2)cn1	inactive
CC(=O)O[C@@](C)(C(=O)/C=C/C(C)(C)O)[C@H]1[C@H](O)C[C@@]2(C)[C@@H]3CC=C4[C@@H](C=C(O)C(=O)C4(C)C)[C@]3(C)C(=O)C[C@]12C	inactive
Cc1ccc(S(=O)(=O)Nc2ccccc2C(=O)Nc2cccc(-c3ccccc3)c2)cc1	inactive
Cc1cc(C)nc(NC(=S)N2CCN(S(=O)(=O)c3cccc(C(F)(F)F)c3)CC2)c1	inactive
Fc1cc(F)cc(Nc2nc(NC3CCCC3)nc(C3CO3)n2)c1 (centres undefined)	inactive
Cc1ccc(NS(=O)(=O)c2ccc3c(ccn3C)c2)cc1C	inactive
Cc1sc(NC(=O)Cc2ccc3c(c2)OCO3)nc1-c1ccc2c(c1)CCN2C(=O)c1ccccc1C(F)(F)F	inactive
CCOc1ccc(-c2csc(N3CCC(C(N)=O)CC3)n2)cc1	inactive
